A selection: hits, their analogues and other compounds. The true share with any hit is near 9%.
HPGD inh: blocks human HPGD enzyme activity | P15428 | purified HPGD, NADH fluorescence kinetic, PGE2 substrate | Potency, µM, for inactives: at the highest dose activity change, negative = inhibition, hits mostly inhibitors | hit rate 4.3% among 150,000 | AID 894
Target sequence (P15428 whole entry, looked up): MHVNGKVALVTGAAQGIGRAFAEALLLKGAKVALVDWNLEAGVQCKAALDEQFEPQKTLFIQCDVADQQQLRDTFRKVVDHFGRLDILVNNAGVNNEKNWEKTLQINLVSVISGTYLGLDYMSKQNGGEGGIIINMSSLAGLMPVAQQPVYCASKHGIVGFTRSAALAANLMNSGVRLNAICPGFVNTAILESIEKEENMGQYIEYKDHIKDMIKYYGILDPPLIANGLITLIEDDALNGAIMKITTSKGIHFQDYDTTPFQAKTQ
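20 nM HPGD preincubated 15 min at room temperature with compound in 50 mM Tris-HCl pH 8, 0.01% Tween 20. Started with 1 mM NAD+ and 30 uM prostaglandin E2; NADH fluorescence (360/450 nm) read 5 times over 30-s intervals, last minus first.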
LMNA splice mod: LMNA splicing modulation; HeLa LMNA splicing GFP/RFP minigene ratio, 48 h; Potency, µM (top dose mostly 46.1 µM), inactives show at the highest dose ratio change, negative = inhibition, actives largely listed as inhibitors; hit rate 0.01% among 200,000; active = well fitted inhibition curve with a large enough effect in the signal ratio, with a control signal flat, not every such curve was filed as active; inconclusive = small, poorly fitted or top-dose-only effect, or effect the other way, or a change in a side signal; the % refers to the signal ratio
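S3 HeLa cells stably expressing lamin A-EGFP splicing minigene plus DsRed2, 600 cells/well, 48 h compound exposure at 37C. Laser-scanning cytometry; analysed as GFP (500-530 nm)/RFP (575-640 nm) total intensity ratio; 0.5% DMSO vehicle.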
Luc counter: blocks Kinase-Glo luciferase, a counter-screen artifact; AID 1379; hit rate 0.28% among 200,000; Kinase-Glo luciferase, ATP luminescence, 8 min; Q27757; Potency, µM (doses to about 38.3 µM), for the others: at the highest dose activity change, negative = inhibition, hits mostly inhibitors; active = well fitted curve in the direction sought with a large enough effect; inconclusive = small, poorly fitted or top-dose-only effect, or another doubt; inactive = no such curve, though single readings can be large; an effect the other way counts as inactive or inconclusive; also: nearly all actives have a fitted effect of over 60% in size
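Luminescence was the read-out, taken after 8-minute incubation at ambient temperature. Luciferase turned over luciferin with 10 uM ATP in imidazole pH 7.2 buffer containing KCl, MgCl2, Tween 20 and BSA.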
IMPase Li inh: membrane-permeable IMPase blocker, potentiated with lithium; CHO-M1 cells, IP1 TR-FRET (IP-One), carbachol + lithium; Potency, µM (doses to about 59.4 µM), inactives show at the highest dose activity, negative = IMPase inhibition, most hits filed as inhibitors; hit rate 0.35% among 210,000; AID 1457; active = well fitted curve in the direction sought with a large enough effect; inconclusive = small, poorly fitted or top-dose-only effect, or another doubt; inactive = no such curve, though single readings can be large; an effect the other way counts as inactive or inconclusive;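 also: IP1 builds up when IMPase is blocked and the TR-FRET signal falls; plate controls were basal vehicle for no effect and high inhibitor control for full effect; nearly all actives have a fitted effect of over 50% in size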
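Steps: plate 2000 CHO-M1 cells per well and culture 16–30 h; add compound and lithium; incubate 30 min, 37C; add d2-IP1 tracer and Eu cryptate anti-IP1 antibody in lysis buffer; read after 10 min at room temperature.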
ALDH1A1 block: inhibitors of human aldehyde dehydrogenase 1A1 | P00352 | hit rate 7.3% among 220,000 | Purified ALDH1A1, NADH fluorescence, propionaldehyde substrate | Potency, µM (series often up to 75.3 µM), for the others: top-dose activity, negative = inhibition, usual class: inhibitors;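 also: plate controls were no enzyme wells and a reference inhibitor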
Target sequence (P00352 whole entry, looked up): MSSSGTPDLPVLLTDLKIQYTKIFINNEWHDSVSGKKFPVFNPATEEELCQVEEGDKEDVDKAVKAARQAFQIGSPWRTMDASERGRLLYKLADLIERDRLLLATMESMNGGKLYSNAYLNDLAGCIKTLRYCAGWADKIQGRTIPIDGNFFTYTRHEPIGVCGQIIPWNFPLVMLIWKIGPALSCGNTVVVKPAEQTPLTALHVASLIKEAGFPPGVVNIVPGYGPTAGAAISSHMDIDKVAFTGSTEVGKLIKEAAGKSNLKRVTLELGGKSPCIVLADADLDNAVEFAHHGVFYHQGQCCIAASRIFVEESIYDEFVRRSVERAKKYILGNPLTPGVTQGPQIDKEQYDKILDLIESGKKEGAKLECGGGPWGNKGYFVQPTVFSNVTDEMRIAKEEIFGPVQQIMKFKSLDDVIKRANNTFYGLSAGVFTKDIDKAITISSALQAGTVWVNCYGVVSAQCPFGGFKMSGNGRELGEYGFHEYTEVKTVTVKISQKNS
Active calls of the source: *; i = inactive; ? = inconclusive; · = no result shown; [ ] = dose if it differs, or a comment. Unless noted, calls follow the shape of the dose curve; as a rule, active = well fitted inhibition curve with a large enough effect (not every such curve was filed as active); inconclusive = small, poorly fitted or top-dose-only effect, or another doubt; inactive = no such curve, though single readings can be large or run the other way. Unless noted, % is scaled to controls: 0 for no effect and ±100 for the full control effect; potency is read from the fitted curve at half-maximal effect.

SMILES	HPGD inh	LMNA splice mod	Luc counter	IMPase Li inh	ALDH1A1 block
O=C1c2ccccc2C(=O)N1CSc1nnc(Nc2ccccc2F)s1	-19%	-11%	1%	20%	7.1µM*
O=C(NC(=S)NC1CCSC1=O)c1ccccc1 (stereo not drawn)	-7%	-6%	-2%	-5%	2%
O=C(CSc1ccc2c(c1)OCCO2)NCCc1ccc(Cl)cc1Cl	·	?	·	·	-9%
Cc1cc(C)cc(Nc2cc(=O)n(C3CCCCC3)c(=O)[nH]2)c1	-5%	4%	0%	6%[38.3 µM]	0.45µM*
COc1ccccc1-c1ccc(Nc2cccc(C(F)(F)F)c2)nn1	-6%	-9%	13%	2%	0%
CCOc1ccc2[nH]c(=O)c(C(c3nnnn3CC3CCCO3)N3CCc4ccccc4C3)cc2c1 (stereo not drawn)	?	12%	16%	-2%[38.3 µM]	?
COc1ccc(CNC(=O)c2ccc(CS(=O)(=O)Cc3ccccc3F)o2)cc1	·	·	-1%	-1%	?
CCOc1ccc(NC(=O)CSC(N)=O)cc1	-16%	7%	-1%	-10%[38.3 µM]	2µM*
Cc1cc(C)n(CCc2nc3c4ccccc4n(CC#N)c(=O)n3n2)n1	-9%	16%	-2%	8%[38.3 µM]	11µM*
O=c1c(Sc2ccccc2)c(C(F)(F)F)[nH]n1-c1ccccc1	-14%	?	6%	6%[38.3 µM]	0%
Cc1nc(SCC(=O)c2cccs2)c2oc3ccccc3c2n1	13µM*	?	-4%	47%[38.3 µM]	2%
O=[N+]([O-])c1ccc(N(c2ccccc2)c2ccccc2)cc1	-29%	21%	-6%	-28%[38.3 µM]	?
Cc1ccc(C(NC(=O)N2CCCC2)C(Cl)Cl)cc1F (stereo not drawn)	·	-25%[46 µM]	2%	3%	11µM*
COc1ccc(NC(=O)COC(=O)Cc2c[nH]c3ccccc23)cc1OC	·	-10%[46 µM]	3%	-4%	1%
COc1ccc(Br)cc1CNC(=O)Nc1cccs1	-23%	4%	-4%	40%[38.3 µM]	?
COc1ccc(-c2ccc(C#N)c(SCC(=O)NCCc3ccccc3)n2)cc1OC	?	-8%	0%	-15%	?
CC1=NNC(=O)/C1=C\c1cn(-c2ccccc2)nc1-c1ccc(F)cc1	·	?	0%	21%	?
CCN(CC)C(=O)C1CCCN(c2ccc([N+](=O)[O-])cc2/C=N/NC(=O)c2ccccc2)C1 (stereo not drawn)	-11%	1%	1%	12%	28µM*
O=S(=O)(c1ccc(Cl)cc1)N1CCN=C1SCc1ccc(Cl)c(Cl)c1	-4%	0%	-2%	14%	2%
CC1CCCCN1CCCNC(=O)c1cc(Br)c(Br)[nH]1 (stereo not drawn)	·	·	·	10%	-1%
O=C(NCc1cccnc1)c1cccc(S(=O)(=O)N2CCCCC2)c1	-6%	?	1%	-6%[38.3 µM]	-6%
O=c1cc(CN2CCN(C/C=C/c3ccccc3)CC2)c2cc(O)ccc2o1	-15%	?	-1%	7%[38.3 µM]	32µM*
COC(=O)c1sc2cccc(F)c2c1S(=O)(=O)NCc1ccccc1Cl	·	-7%[46 µM]	·	·	·
O=C(CCNc1ccc(Br)cc1)c1cccc([N+](=O)[O-])c1	·	?	-1%	-4%	0.63µM*
CCOc1ccc(/C=C/C2=CC(C)(C)NC(=S)N2)cc1	·	·	-2%	7%	13µM*
SMILES	HPGD inh	LMNA splice mod	Luc counter	IMPase Li inh	ALDH1A1 block
COc1cccc(-n2nnnc2SCC(=O)Nc2ccc3c(c2)OCCO3)c1	-9%	27%	0%	18%[38.3 µM]	-5%
COc1ccccc1CNC(=O)c1ccc2c(=O)n(CCCN3CCCC3=O)c(=S)[nH]c2c1	·	?	-4%	-6%	2µM*
Cc1ccccc1/C=N/NC(=O)c1sccc1C	-26%	5%	13µM*	-3%	3%
COc1ccc(C)cc1NC(=O)CSc1nc(=O)n(Cc2cccnc2)c2c1CCC2	·	-2%[46 µM]	·	·	·
Cn1c(-c2ccccc2)cnc1NCc1cc2c(cc1[N+](=O)[O-])OCO2	-16%	-18%	-3%	8%	13µM*
COc1ccc(CN2C(=O)c3cccnc3C2Nc2ccc(C)cc2)cc1 (stereo not drawn)	-14%	-3%	-3%	19%[38.3 µM]	1%
C/C=C/Cn1c(SCc2ccccc2)nc2c1c(=O)[nH]c(=O)n2C	20µM*	10%	6%	12%[38.3 µM]	14µM*
COc1ccc(N=Cc2cc(Cc3ccccc3Cl)cc([N+](=O)[O-])c2O)cc1OC	·	·	-1%	-13%	7.1µM*
O=C(c1cccc(F)c1)N1CCC(c2nc3ccccc3s2)CC1	·	·	3%	-3%	-18%
COC(=O)CCC(=O)OC1(C)C(=O)C=C2C=C(c3ccc(C#N)cc3)OC=C2C1=O (stereo not drawn)	-8%	·	-2%	9%	-13%
CN(C)c1nnnn1Cc1ccc(Cl)cc1Cl	·	-8%[46 µM]	-2%	-1%	11%
C=CCOc1ccc(C2C(C(=O)c3ccco3)=C(O)C(=O)N2CCCN(CC)CC)cc1 (stereo not drawn)	·	5%	·	·	?
Cc1cc(C(C)(C)C)cc(S(=O)(=O)Nc2ccc(O)c(C(=O)O)c2)c1C	?	25%	-3%	8%[38.3 µM]	4µM*
CCOc1ccc(Cl)cc1/C=N/NC(=O)c1ccccc1	-20%	-7%	3%	2%	-1%
Clc1ccccc1Cc1noc(CN2CCN(Cc3ccccn3)CC2)n1	·	·	-1%	6%	?
COC(=O)c1ccccc1NC(=O)CNc1cc(OC)c(OC)cc1C	-15%	?	1%	15%	10µM*
O=C(NCc1ccc(F)cc1)c1ccc(Br)o1	·	·	-2%	0%	16%
O=C(Nc1ccccc1C(=O)O)c1cccc(NC(=O)c2ccc(Br)o2)c1	-25%	-1%	3%	20%[38.3 µM]	?
COC(=O)C1C(c2ccc(N(C)C)cc2)C(C(=O)OC)S(=O)(=O)CS1(=O)=O (stereo not drawn)	·	·	-1%	2%	10µM*
NS(=O)(=O)c1ccc(CCNC(=O)c2ccc3nc(Cc4ccccc4)oc3c2)cc1	·	8%[46 µM]	·	·	·
COc1cccc(-n2c(CN3CCN(Cc4ccccc4)CC3)nc3ccc([N+](=O)[O-])cc3c2=O)c1	-2%	-15%	4%	6%	24µM*
CCCCC(CC)COP(=O)(OCC(CC)CCCC)OCC(CC)CCCC (stereo not drawn)	-5%	·	·	7%	-4%
